# Experimental data from PubChem BioAssay AID504339 (National Center for Advancing Translational Sciences (NCATS), 2011).
# Hit rate of the full screen: of about 390,000 compounds, about 17,000 (4.4%) were called active. Inconclusive results (about 8%) are left out. Only a selection was taken, and actives are over-represented in it overall. Values without a mark were called inactive. Calls follow the shape of the dose curve; as a rule, active = well fitted inhibition curve with a large enough effect; inconclusive = small, poorly fitted or top-dose-only effect; inactive = no such curve, though single readings can be large or run the other way.
# Biological target: Lysine-specific demethylase 4A (Homo sapiens) (UniProt O75164)
# Experiment: qHTS Assay for Inhibitors of JMJD2A-Tudor Domain; also: nearly all actives have a fitted effect of over 50% in size
# Details: AlphaScreen JMJD2A-Tudor / H3K4me3 peptide binding; series mostly up to 114 µM; activity change, negative = inhibition: at the top concentration
# % is scaled to controls: 0 for no effect and ±100 for the full control effect; potency is read from the fitted curve at half-maximal effect.
# Lysine-specific demethylase 4A (Homo sapiens), sequence (O75164 whole entry, looked up, the tested form may be a part): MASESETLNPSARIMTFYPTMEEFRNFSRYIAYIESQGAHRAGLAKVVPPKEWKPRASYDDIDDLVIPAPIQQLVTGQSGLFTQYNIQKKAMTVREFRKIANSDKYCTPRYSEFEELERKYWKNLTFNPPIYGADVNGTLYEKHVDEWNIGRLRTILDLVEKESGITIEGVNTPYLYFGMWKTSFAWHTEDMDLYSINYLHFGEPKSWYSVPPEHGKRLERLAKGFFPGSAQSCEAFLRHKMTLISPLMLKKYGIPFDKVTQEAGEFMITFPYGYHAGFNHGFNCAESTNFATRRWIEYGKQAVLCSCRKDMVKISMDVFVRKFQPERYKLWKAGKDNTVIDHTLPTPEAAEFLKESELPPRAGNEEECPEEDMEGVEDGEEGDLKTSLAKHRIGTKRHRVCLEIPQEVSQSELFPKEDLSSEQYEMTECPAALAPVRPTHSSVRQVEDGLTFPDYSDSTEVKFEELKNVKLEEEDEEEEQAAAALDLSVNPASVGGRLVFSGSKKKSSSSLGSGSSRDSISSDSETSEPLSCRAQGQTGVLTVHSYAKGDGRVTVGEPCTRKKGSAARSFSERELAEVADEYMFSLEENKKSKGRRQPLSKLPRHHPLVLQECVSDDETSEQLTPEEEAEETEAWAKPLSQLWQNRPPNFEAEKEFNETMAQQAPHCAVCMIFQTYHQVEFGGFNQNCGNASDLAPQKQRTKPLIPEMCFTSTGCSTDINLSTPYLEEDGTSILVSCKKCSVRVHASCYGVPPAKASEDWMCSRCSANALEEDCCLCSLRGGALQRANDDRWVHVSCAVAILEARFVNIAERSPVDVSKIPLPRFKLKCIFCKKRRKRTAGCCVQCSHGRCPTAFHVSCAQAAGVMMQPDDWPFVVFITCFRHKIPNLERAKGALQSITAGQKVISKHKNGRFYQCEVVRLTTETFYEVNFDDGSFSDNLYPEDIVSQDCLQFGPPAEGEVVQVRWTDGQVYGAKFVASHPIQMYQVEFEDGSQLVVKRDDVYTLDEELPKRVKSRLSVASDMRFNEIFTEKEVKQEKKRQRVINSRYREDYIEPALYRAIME
Compound,"activity change, negative = inhibition",Potency
COc1ccccc1CN1CCC(CNC(=O)c2cnn(-c3cccc(Cl)c3)c2C2CCN(C(=O)OC(C)(C)C)CC2)CC1,-15.9%,–
CCCCOc1ccc(Cn2c(=O)oc3ccc(C)cc32)cc1OC,61.2%,–
CCn1c(Cc2cccs2)nnc1SCC(=O)c1ccc(C)cc1,-28.2%,–
CCN(CCCNC(=O)c1cc(Nc2ccc(OC)cc2)nc2ccccc12)c1cccc(C)c1,-27%,–
Nc1ccn(C2CC(O)C(CO)O2)c(=O)n1 (centres undefined),-6.47%,–
Cc1ccc(C)c(Cn2c(C(=O)O)c(CNCc3cccs3)c3ccccc32)c1,-32.7%,–
O=C(NCCCc1ccccc1)C(=O)NCC1OCCN1S(=O)(=O)c1ccccc1 (centres undefined),-7.53%,–
COc1ccc(-c2nc(CN3CCC(C(=O)NCCN(CC(C)C)CC(C)C)CC3)c(C)o2)cc1OC,-9.76%,–
COc1cc(C2C(C(=O)c3cccs3)=C(O)C(=O)N2CCN2CCOCC2)ccc1OCCC(C)C (centres undefined),-16.8%,–
COc1cccc(NC(=O)c2nn(C34CC5CC(CC(C5)C3)C4)cc2[N+](=O)[O-])c1,-9.43%,–
CCN(CCCNC(=O)c1c(C)oc2ncn(CC(C)C)c(=O)c12)Cc1ccccc1,-0.647%,–
Cc1cccc(C(=O)NCCc2nc3ccccc3n2Cc2ccccc2Cl)c1,1.68%,–
COc1cccc(Cn2c(SCc3ccc(C(=O)N4CCC(C)CC4)cc3)nc3ccncc32)c1,–,5.62 µM (active)
O=C(CCC(=O)N/N=C/c1ccc(Br)o1)N/N=C/c1ccc(Br)o1,-12.7%,–
COC(=O)c1ccc(OC)c(Cn2c(=O)n(Cc3ccccc3)c(=O)c3c2c2cc(OC)ccc2n3C)c1,-11.3%,–
COc1ccc(-n2c(-c3ccc(OC)c(OC)c3)n[nH]c2=S)cc1,–,1.26 µM (active)
CCCOc1ccc(C(=O)Nc2ccc3oc(-c4cccc(Cl)c4Cl)nc3c2)cc1,-1.63%,–
COc1cccc(C(=O)Nc2ccc3oc(-c4ccc5ccccc5c4)nc3c2)c1,-27.5%,–
Nc1ccc(C(=O)Nc2ccccc2N)cc1,-8.97%,–
CCCCC(=O)OC1=CN(Cc2ccccc2)S(=O)(=O)c2ccccc21,44.4%,–
COc1ccc(OC)c(CNC(=O)c2c3c(nc4ccccc24)C(=O)N(C2CCCCC2)C3)c1,-18%,–
Cc1cccc(N2CCN(C(=O)c3cccc(S(=O)(=O)N4CCc5ccccc5C4)c3)CC2C)c1 (centres undefined),-19.5%,–
N#C/C(=C\c1ccccc1F)c1nc2ccccc2c(=O)[nH]1,-15.7%,–
Cc1ccc(S(=O)(=O)n2nc(C)c(S(=O)(=O)N3CCCCCC3)c2C)cc1,-26.2%,–
N#C/C(=C(\O)CCl)c1nnc2n1CCCCC2,–,35.5 µM (active)

Compound,"activity change, negative = inhibition",Potency
COC(=O)c1ccccc1NC(=O)c1ccc(COc2ccccc2Cl)o1,15.8%,–
CCn1c(-c2ccncc2)n[nH]c1=S,–,10 µM (active)
Cc1ccc2[nH]c3c(=O)n(CC(=O)NC(C)C)ncc3c2c1,-6.8%,–
Cc1cccc(-n2ncc(C(=O)N3CCC(C)CC3)c2C2CCN(C(=O)OC(C)(C)C)CC2)c1,-5.18%,–
COc1ccc(OC)c(Nc2nc3ccccc3n3cnnc23)c1,-5.88% [at 11.4 µM],–
CCOc1ccc(NC(=O)C(=O)NCCc2csc3nc(-c4ccccc4F)nn23)cc1,-16%,–
COc1cc(OC)c(NC(=O)c2cc(S(=O)(=O)N3CCCC3)cn2C)cc1Cl,-13.5%,–
CCOC(=O)N1CCc2c(sc3c2C(=O)NC(c2ccccc2F)N3)C1 (centres undefined),-10.7%,–
CCN(C(=O)Cn1cc(S(=O)(=O)N2CCN(c3ccccc3F)CC2)c2ccccc2c1=O)c1ccc(C)c(C)c1,-16.1%,–
CCn1c(CN2CCC(C)CC2)nc2cc(NC(=O)c3ccccc3[N+](=O)[O-])ccc21,-18.9%,–
Cn1cc(S(=O)(=O)N2CCCCCC2)cc1C(=O)N1CCN(c2ccc(F)cc2)CC1,-32.9%,–
COc1ccc(-c2cc(C(F)(F)F)n3nc(-c4ccccc4)cc3n2)cc1OC,29.5%,–
Cc1ccccc1OCC(=O)Nc1nnc(S(=O)(=O)N2CCCC2)s1,-10.3%,–
COc1ccc(-n2nnc(-c3nsc(NC(=O)c4ccc(C)c(C)c4)n3)c2C)cc1Cl,-11.7%,–
CC(C)c1ccc(NC(=O)C2CCN(c3nc(-c4ccc(C(C)C)cc4)no3)CC2)cc1,-15.6%,–
Cc1ccc(N2CCN(c3ccc(C)cc3)C2c2ccccn2)cc1,–,25.1 µM (active)
CCOc1cc(/C=C2\C(=N)N3N=C(C)SC3=NC2=O)ccc1OCCOc1ccccc1,-0.685%,–
COc1ccc(-c2nnc(SCC(=O)NC3CCCCC3)o2)cc1OC,-0.704%,–
O=C(c1cccs1)c1cn(CCOc2ccc(Cl)cc2)c2ccccc12,-16.5%,–
COC(=O)c1cccc(N(CC(=O)NCC2CCCO2)C(=O)CCC(=O)Nc2cc(C)on2)c1 (centres undefined),0.702%,–
Cc1cc(C)n(CC(O)COc2ccc(C(C)(C)C)cc2)n1 (centres undefined),–,79.4 µM (active)
CCOC(=O)c1ccc(NC(=O)Cn2c(=O)cc(C)c3c(C)nn(-c4cccc(F)c4)c32)cc1,-6.67%,–
Cc1ccc(-c2nc(=N)sn2Cc2ccccc2)cc1,–,4.47 µM (active)
Cc1c(C(=O)NCc2ccccc2Br)oc2ccc3c(c12)C(=O)CC(C)(C)O3,-20.7%,–
O=S(=O)(NCCc1nnc2ccc(SCc3ccc(Cl)cc3Cl)nn12)c1ccccc1,-28.2%,–

Compound,"activity change, negative = inhibition",Potency
CCCSc1ncccc1C(=O)O,-11%,–
CC1CCCCN1S(=O)(=O)CCNC(=O)c1ccccc1 (centres undefined),-2.72%,–
COc1ccc2c(c1)c(N1CCCC1=O)c(C(=O)Nc1ccc(OC)c(Cl)c1)n2C,-28.3%,–
O=C(O)/C=C/C(=O)NNc1ccc([N+](=O)[O-])cc1,–,31.6 µM (active)
COc1ccc(NC(=O)Cn2c(=O)n(Cc3ccc(C(=O)NCc4ccccc4Cl)cc3)c(=O)c3ccccc32)cc1,-7.88%,–
COc1ccccc1CNc1nccn(-c2ccc(F)cc2)c1=O,-23.1%,–
C=CCOc1cccc(CNCc2cccnc2)c1,-16.4%,–
CCOC(=O)c1ccc(NC(=O)c2nc[nH]c2C(=O)NCc2ccccc2)cc1,-6.99%,–
Cc1cc(OCC(=O)Nc2ncn[nH]2)c(C)c(C)c1Br,-7.56%,–
CCN(C(=O)CSc1ncn[nH]1)c1cccc2ccccc12,–,3.16 µM (active)
CCN(CC)c1ccc(NC(=O)CN2CCN(CC(=O)Nc3ccc(Cl)cc3)CC2)cc1,–,44.7 µM (active)
Cc1ccc(NC(=O)CCC(=O)N/N=C/c2ccco2)c(C)c1,-15%,–
COc1ccc(N2CC(NS(=O)(=O)c3ccc4ccccc4c3)CC2=O)cc1 (centres undefined),-0.687%,–
CC1C(=O)N(Cc2ccccc2)c2ccccc2N1C(=O)c1ccccc1 (centres undefined),-14%,–
Cc1cc(C)n2ncc(C(=O)Nc3cccc(C#N)c3)c2n1,-24.1% [at 28.6 µM],–
CCCCN1CC(c2nc3ccccc3n2CCCCOc2ccc(C)cc2C)CC1=O (centres undefined),-5.96%,–
O=C(CS(=O)(=O)c1cccc2nsnc12)N1CCN(c2cccc(Cl)c2)CC1,-21.6%,–
CCn1c(-c2ccoc2C)n[nH]c1=S,–,10 µM (active)
Cc1sc2ncn(CC(=O)N3CCN(c4ccc(F)cc4)CC3)c(=O)c2c1S(=O)(=O)N1CCN(c2ncccn2)CC1,-19.1%,–
CCN1CCN(C(c2ccc(C)cc2)c2c(O)cc(C)n(Cc3ccco3)c2=O)CC1 (centres undefined),-20.5%,–
O=C1CCCCN1CCCC(=O)N1CCCC(Nc2ccc(F)cc2)C1 (centres undefined),-26.6%,–
CCc1ccc(NC(=O)c2cc(S(=O)(=O)N3CCCC(C)C3)cn2C)cc1 (centres undefined),2.88%,–
Cc1ccc2[nH]cc(CCCN3C(=O)c4ccccc4C3=O)c2c1,–,22.4 µM (active)
CCC(=O)N1CCc2cc(S(=O)(=O)NCCC(=O)Nc3cccc(C)c3C)ccc21,-12%,–
COCCCNC(=O)c1ccc(CNS(=O)(=O)c2ccc(NC(C)=O)cc2)cc1,–,50.1 µM (active)

Compound,"activity change, negative = inhibition",Potency
Cc1ccc(-n2ncc(C(=O)N(C)Cc3ccccc3)c2-n2cccc2)cc1,-24.5%,–
O=C(c1ccc(Cl)cc1)n1nc(-c2cccnc2)nc1NCc1ccc(F)cc1,-2.08%,–
COc1ccc(-c2noc(-c3ccc(N4CCN(c5ccccc5)CC4)c([N+](=O)[O-])c3)n2)cc1OC,-11.9%,–
CC(NS(=O)(=O)c1ccc(OCC(=O)N2CCCC2)cc1)c1ccccc1 (centres undefined),-20%,–
COc1ccc2cc(C3=CC(=O)C[C@H](c4ccc5c(c4)OCO5)C3)ccc2c1,-26.8%,–
O=C(CN1CCN(c2ccc(O)cc2)CC1)Nc1ccc(-c2ccccc2)cc1,–,50.1 µM (active)
CCC(=O)N1CCc2cc(CNS(=O)(=O)c3ccc(Br)s3)ccc21,-0.649%,–
Cc1c(C(=O)Nc2cccc(Cl)c2)oc2ccc(S(=O)(=O)N3CCOCC3)cc12,-11.9%,–
Cc1cccc(C)c1NC(=O)CNC(=O)C1CCCC1,-12.8%,–
O=C(CSc1nnc(-c2ccncc2)n1-c1ccccc1)Nc1ccc(Cl)c(Cl)c1,-4.17%,–
Cc1ccc(NC(=O)CN2c3ccccc3S(=O)(=O)c3ccccc32)cc1F,-10.6%,–
CC(N=Cc1nc(-c2ccccc2)oc1O)c1ccccc1 (centres undefined),–,79.4 µM (active)
c1ccc(C(=NNc2nc3ccccc3s2)c2ccccn2)cc1,–,31.6 µM (active)
CCc1ccc(CN(Cc2ccco2)C(=O)c2ccccc2Cl)cc1,-2.2%,–
CC(C)(C)OC(=O)N1CCC(c2c(C(=O)N3CCc4ccccc4C3)cnn2-c2ccc(F)cc2)CC1,-18.4%,–
Cc1cccc(C)c1NC(=O)CSc1nnc(-c2ccccc2)n1Cc1ccc2c(c1)OCO2,-23.6%,–
O=C(CN1C(=O)/C(=C/c2ccccc2F)Sc2ccccc21)NCc1cccnc1,–,89.1 µM (active)
O=C(CSc1nc(=O)n(Cc2cccnc2)c2c1CCC2)Nc1ccc(F)cc1F,-1.3%,–
O=C1/C(=C/c2ccc(F)cc2)SC(=S)N1CCCC(=O)N1CCCCC1CCO (centres undefined),–,44.7 µM (active)
COc1ccc(NC(=O)N2CCC(Cc3ccccc3)CC2)cc1,-2.41%,–
O=c1nc2s/c(=C\c3ccco3)c(=O)n2nc1Cc1ccccc1,–,50.1 µM (active)
COc1ccccc1C1/C(=C(/O)c2ccc(C)cc2)C(=O)C(=O)N1Cc1ccco1 (centres undefined),-7.61%,–
O=C(COc1ccccc1Cl)N1CCCCCCC1,-8.16%,–
CC(=O)N1c2ccc(S(=O)(=O)N(C)CC(=O)N(C)Cc3ccccc3)cc2CC1C (centres undefined),-10.5%,–
